Screening results as filed in PubChem.
PTAP TSG101 blk = blocks PTAP/TSG101 interaction to inhibit HIV-1 budding | Fluorescence polarization, FITC-PTAP peptide / Tsg101 binding | AID 493005 | 340,000 tested, under 10 active | Potency, µM (highest dose often 115 µM), without a hit: top-dose activity change, negative = inhibition, actives largely listed as inhibitors; active = well fitted inhibition curve with a large enough effect in the main read-out, with a control signal flat, not every such curve was filed as active; inconclusive = small, poorly fitted or top-dose-only effect, or effect the other way, or a change in a side signal; inactive = no such curve, though single readings can be large or run the other way; also: % of control where 0% means no effect
Target sequence (Q99816 whole entry, looked up): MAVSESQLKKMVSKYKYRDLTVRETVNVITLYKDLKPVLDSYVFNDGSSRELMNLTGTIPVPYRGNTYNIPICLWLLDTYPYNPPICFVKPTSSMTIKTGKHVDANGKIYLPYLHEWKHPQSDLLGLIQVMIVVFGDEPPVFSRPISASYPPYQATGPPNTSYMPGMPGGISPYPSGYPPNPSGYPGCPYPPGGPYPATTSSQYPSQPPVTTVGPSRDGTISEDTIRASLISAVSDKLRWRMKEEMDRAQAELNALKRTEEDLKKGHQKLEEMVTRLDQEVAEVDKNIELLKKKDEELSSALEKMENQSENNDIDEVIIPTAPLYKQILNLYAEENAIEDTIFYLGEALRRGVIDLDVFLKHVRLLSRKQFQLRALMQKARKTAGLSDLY
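Fluorescence anisotropy tracks displacement of a FITC-tagged PTAP peptide (50 nM) from the Tsg101 binding domain (10 uM), following a 20 min room-temperature incubation at pH 7.5.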
KB-V1 cytotox = kills drug-selected multidrug resistant KB-V1 cells; hit rate 3.4% among 400,000; KB-V1 MDR cells viability, CellTiter-Glo, 72 h; Potency, µM (highest dose often 46.1 µM), hits mostly cytotoxic; also: % is scaled to controls: 0 for no effect and ±100 for the full control effect; nearly all actives have a fitted effect of over 60% in size
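Cytotoxicity via CellTiter-Glo luminescence after 72 h compound exposure at 37 degrees C. Cells: drug-selected KB-V1 line, DMEM phenol-red free plus 10% FBS. Compounds tested at multiple concentrations; normalized data fitted to concentration-effect curves.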
PINK1 expr mod = PINK1 expression modulation; PINK1 immunofluorescence, high-content cytometry, 24 h; Potency, µM (series often up to 76.6 µM), for the others: at the top dose activation (PINK1 increase), actives largely listed as activators; hit rate 0.2% among 410,000; AID 624263; active = well fitted activation curve with a large enough effect; inconclusive = small, poorly fitted or top-dose-only effect; cell line not stated here; also: % of control where 0% means no effect; nearly all actives have a fitted effect of over 65% in size
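Cells are seeded, rested 12 hours, then given compound at five concentrations or DMSO for 24 hours. After fixation, blocking and antibody staining, PINK1 amount and mitochondrial localization are scored; CCCP serves as control.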
SW480 rerep = induces DNA re-replication in SW480 colon adenocarcinoma cells; SW480 DNA re-replication, Hoechst DNA content imaging, 48 h; Potency, µM (highest dose often 46.1 µM), without a hit: top-dose re-replication activation, most hits filed as activators; hit rate 1.8% among 340,000; AID 624297; also: % of control where 0% means no effect; nearly all actives have a fitted effect of over 55% in size
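Image-based read-out: total Hoechst fluorescence of nuclei (405 nm excitation, 500-530 nm emission), with hits raising the fraction of high-intensity nuclei. SW480 colon cells incubated 48 hr with compounds at 37 C.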
KB-3-1 tox = kills parental KB-3-1 adenocarcinoma cells. KB-3-1 viability, CellTiter-Glo ATP luminescence, 72 h. Potency, µM (top dose mostly 46.1 µM), actives largely listed as cytotoxic. hit rate 1.4% among 400,000; also: % is scaled to controls: 0 for no effect and ±100 for the full control effect; nearly all actives have a fitted effect of over 60% in size
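KB-3-1 cells, DMEM (no phenol red) + 10% FBS; compound by pin transfer, 72 h, 37 °C. Readout: CellTiter-Glo luminescence after 10 min. Data normalized, curve-fitted.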
MCF10A rerep = inducers of DNA re-replication in MCF 10A breast cells; MCF 10A DNA re-replication, Hoechst nuclear intensity, 48 h; Potency, µM (top dose mostly 46.1 µM), for the others: at the top dose activity, positive = re-replication, hits mostly activators; hit rate 2.9% among 350,000; also: % of control where 0% means no effect; nearly all actives have a fitted effect of over 50% in size
Active calls of the source: *; i = inactive; ? = inconclusive; · = not tested or not shown; ! = not active in a repeat; [ ] = another dose, or the depositor's remark. An excerpt weighted towards active compounds, which were near 6.8% of everything screened. Unless noted, calls follow the shape of the dose curve; as a rule, active = well fitted curve in the direction sought with a large enough effect; inconclusive = small, poorly fitted or top-dose-only effect, or another doubt; inactive = no such curve, though single readings can be large; an effect the other way counts as inactive or inconclusive. Potency is read from the fitted curve at half-maximal effect.

SMILES	PTAP TSG101 blk	KB-V1 cytotox	PINK1 expr mod	SW480 rerep	KB-3-1 tox	MCF10A rerep
CC(C)Oc1ccc(CNC(=O)Cn2nc(N3CCN(c4ccccc4)CC3)ccc2=O)cc1	·	i	5%	·	i	·
CC(=O)c1ccccc1-c1ccc2c(c1)CC(CNC(=O)c1cc(C)on1)O2 (centres undefined)	·	·	0%	·	·	·
Cc1cc(OC(C)C)nc(NCc2ccccc2)n1	0%	i	?	?	12µM*	?
COc1cc(OC)c(-c2oc3ccccc3c(=O)c2O)c(OC)c1	-1%	?	15%	16µM*	8.2µM*	?
Cc1ccc2nc(N3CCN(CCO)CC3)nc(-c3ccccc3)c2c1	-1%	i	-1%	12µM*	i	3.7µM*
COc1ccc(OCC(O)Cn2c(NCCO)nc3c2c(=O)n(C)c(=O)n3C)cc1 (centres undefined)	·	·	0%	·	·	·
O=c1[nH]c(CN2CCN(c3ccccc3)CC2)nc2scc(-c3ccccc3)c12	-1%	9.2µM*	9%	?	?	5.2µM*
O=C(CS(=O)(=O)c1ccccc1)Nc1ccc(Br)cn1	-1%	16µM*	2%	-1%	i	2%
O=C(c1cnn(-c2nccc(-c3ccco3)n2)c1C1CC1)N1CCCCC1c1cccnc1 (centres undefined)	·	·	0%	·	·	·
O=[N+]([O-])c1ccc(N/N=C/c2cccc(O)c2O)c(S(=O)(=O)N2CCOCC2)c1	1%	?	12%	4.1µM*	?	22%
CC(C)c1c(C(=O)N(C)C2CCN(C)CC2)cnn1-c1nccc(-c2ccco2)n1	·	·	2%	·	·	·
COc1ccc(C#Cc2c(-c3ccsc3)oc3ccc(N4CCOCC4)cc23)cc1	-4%	i	3%	5%	i	16µM*
COc1ccc(NC(=O)CSc2ccccn2)cc1OC	-4%	i	0%	0%	i	13%
Cc1cc(C)cc(NC(=O)c2ccc3c(c2)nnn3C2CCCC2)c1	·	?	5%	·	?	·
COc1cc2c(cc1NC(=O)c1ccccc1-c1ccccc1C(=O)O)-c1ccccc1C2	·	i	-1%	·	i	·
COc1ccc(C(=O)/C(C#N)=N/Nc2ccccc2[N+](=O)[O-])cc1	-3%	i	?	5.8µM*	?	1.8µM*
Cc1nn(C)c(C)c1C1Nc2ccccc2C(=O)N1O (centres undefined)	-3%	i	-4%	-8%	i	8%
N#Cc1c(-c2ccccc2)c(-c2ccccc2)nn(CC(=O)NNC(=O)Nc2ccc(Cl)cc2)c1=O	-6%	i	-2%	?	18µM*	?
CCOc1ccc(NC(=O)/C=C\C(=O)N(c2ccc(C(C)C)cc2)C(C(=O)NCc2ccco2)c2ccc(F)cc2)cc1 (centres undefined)	·	·	0%	·	·	·
Clc1ccc2[nH]c(-c3ccccc3)cc2c1	-5%	?	6%	9%	i	3%
Cc1cc(NS(=O)(=O)c2ccccc2)cc(Cl)c1O	-6%	16µM*	5%	9%	i	2%
COc1ccc(OC)c(NC(=O)c2oc3c(c2C)-c2nn(Cc4ccc(Cl)cc4)cc2CC3)c1	·	·	4%	·	·	·
Clc1cccc(Nc2nc(-c3ccncc3)cs2)c1	-5%	?	0%	15µM*	?	?
O=C(Nc1ccc([N+](=O)[O-])cc1Cl)c1ccccc1O	·	16µM*	?	·	2.9µM*!	·
COc1ccc(NC(=O)c2cc(=O)c3cc(C)cc(C)c3o2)cc1	·	i	4%	·	i	·
SMILES	PTAP TSG101 blk	KB-V1 cytotox	PINK1 expr mod	SW480 rerep	KB-3-1 tox	MCF10A rerep
OCCN(CCO)c1ccc(/C=C/c2ccnc3ccccc23)cc1	·	13µM*	·	·	?	·
COc1cccc(-n2nnnc2SCC(=O)Nc2ccccc2OC)c1	-2%	i	7%	-16%	i	4%
N#Cc1c(-c2cccc(Br)c2)cc(-c2ccco2)[nH]c1=O	-2%	i	-1%	?	i	7.3µM*
Cc1ccnc(NC(c2cccnc2)c2ccc3cccnc3c2O)c1 (centres undefined)	0%	?	-1%	3.3µM*	i	?
COc1ccc(CCNC(=O)c2nc(SCc3ccccc3F)ncc2Cl)cc1OC	·	·	-1%	·	·	·
Cc1ccc(CN2CCc3c(OCc4ccc(F)cc4)cccc3C2=O)cc1	-1%	5.8µM*	13%	0%	?	11%
O=c1[nH]c(=O)n(CCCc2ccccc2)cc1-c1ccccc1	-5%	13µM*	-5%	0%	i	3%
COC(=O)c1ccc(C2c3c(-c4ccccc4O)n[nH]c3C(=O)N2Cc2cccnc2)cc1 (centres undefined)	·	?	-2%	·	i	·
Cc1ccc(NC(=O)c2c(C(F)(F)F)nn(C)c2SCc2ccc(Cl)cc2)cc1C	-10%	8.2µM*	?	?	?	?
COc1cccc(CNc2nc3cc(-c4ccccc4)sc3c(=O)n2C)c1OC	·	i	1%	·	23µM*	·
Nc1c2c(nc3ccccc13)CCC2	-3%	i	3%	3%	i	?
COc1ccc(N2CCN(C(=O)c3cccc(-n4c(C)nc5cccnc54)c3)CC2)cc1	·	i	0%	·	i	·
CS(=O)(=O)Nc1cccc(NC(=O)C2Cc3c(-c4ccccc4)ccnc3O2)c1 (centres undefined)	·	i	1%	·	16µM*	·
Cc1cc(NC(=O)Nc2nc3c(s2)CCCCCC3)ccc1Br	·	i	4%	·	i	·
CN1CCN(c2ccc(NC(=O)c3ccc([N+](=O)[O-])o3)cc2Cl)CC1	-8%	?	9%	1.5µM*	?	1.5µM*
Cc1ccc(-n2nnnc2SCc2nnc(-c3ccccc3Br)o2)cc1	-2%	16µM*	·	23%	i	28%
CSc1nnc(NC(=O)c2nc(S(=O)(=O)Cc3ccccc3)ncc2Cl)s1	-1%	?	-2%	?	18µM*	?
